PubChem BioAssay (Tox21)
Values without a mark were called inactive. Calls come from the whole dose curve.
% is set by controls: 0 for no effect and ±100 for the full control effect.

The molecules below were run against Estrogen receptor (Homo sapiens) (UniProt P03372) (assay: qHTS assay to identify small molecule agonists of the estrogen receptor alpha (ER-alpha) signaling pathway in the presence of an antagonist (AID 1259383; note: top concentration of the series differs between compounds; nearly all actives have a fitted effect of over 15% in size)). Conditions: VM7Luc4E2 cells, ERE-luciferase, +ICI-182,780, 22 h; series mostly up to 92.4 µM; activation: at the top concentration.
Sequence of Estrogen receptor (Homo sapiens) (P03372 whole entry, looked up): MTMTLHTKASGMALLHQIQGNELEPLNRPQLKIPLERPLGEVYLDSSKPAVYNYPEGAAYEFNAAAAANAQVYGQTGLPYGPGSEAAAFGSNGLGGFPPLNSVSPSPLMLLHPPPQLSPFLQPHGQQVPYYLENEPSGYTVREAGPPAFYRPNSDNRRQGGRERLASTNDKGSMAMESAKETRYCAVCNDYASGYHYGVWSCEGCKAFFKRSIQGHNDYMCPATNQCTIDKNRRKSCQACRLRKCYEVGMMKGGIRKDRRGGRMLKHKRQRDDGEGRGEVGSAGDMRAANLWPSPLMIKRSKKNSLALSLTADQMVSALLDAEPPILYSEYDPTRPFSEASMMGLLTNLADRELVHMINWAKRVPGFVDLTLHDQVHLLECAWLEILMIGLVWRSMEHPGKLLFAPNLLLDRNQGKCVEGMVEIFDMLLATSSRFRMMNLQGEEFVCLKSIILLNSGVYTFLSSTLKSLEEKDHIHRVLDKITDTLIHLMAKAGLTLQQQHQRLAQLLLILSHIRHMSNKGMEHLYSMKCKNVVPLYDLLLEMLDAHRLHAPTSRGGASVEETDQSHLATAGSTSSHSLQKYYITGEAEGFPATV
Text: National Center for Advancing Translational Sciences [NCATS] NIH Chemical Genomics Center [NCGC] U.S. Environmental Protection Agency [EPA] National Institutes of Environmental Health Sciences [NIEHS] National Toxicology Program [NTP] Assay overview: Estrogen receptor (ER), a member of nuclear hormone receptor plays an important role in development, metabolic homeostasis and reproduction. Two subtypes of ER, ER-alpha and ER-beta, have similar expression patterns with some uniqueness in both types. Endocrine disrupting chemicals (EDCs) and their interactions with steroid hormone receptors like ER causes disruption of normal endocrine function. Therefore, it is important to understand the effect of environmental chemicals in ER signaling pathway. For identifying ER agonists, VM7Luc4E2 cell line has been used in the current assay. VM7Luc4E2 cell line (provided by Denison MS, University of California) endogenously expresses full-length ER-alpha and is stably transfected with a plasmid containing four estrogen responsive elements (ERE) upstream of a luciferase reporter gene. This current screening for measuring luciferase reporter gene activity using VM7Luc4E2 cells against Tox21 10K library collection is a confirmation study on agonist mode screening in presence of ER-antagonist (ICI-182,780) at 10.0nM final concentration.
Assay Protocol Summary: VM7Luc4E2 cells were cultured in phenol red free assay medium containing 10% charcoal stripped FBS for 5 days prior to the assay. The cells were dispensed at 4,000 cells in 4uL of assay medium per well into white wall/solid-bottom 1536-well plates (Corning Life Sciences, Corning, NY) using a Multidrop Combi (Thermo Fisher Scientific Inc., Waltham, MA) dispenser. After the assay plates were incubated at 37C and 5% CO2 for 24hr, 1uL of 10.0nM (final concentration) ICI-182,780 or assay buffer was added using two separate tips of Flying Reagent Dispenser (FRD, Aurora Discovery, San Diego, CA). Then 23nL of compounds dissolved in DMSO at 15 concentrations and positive controls or DMSO only was transferred to the assay plates by a Pintool station (Wako, San Diego, CA). The assay plates were incubated at 37C and 5% CO2 for 22hr. For luciferase read, 4uL/well ONE-Glo reagent (Promega Corporation, Madison, WI) was added to each well using FRD and after 30min incubation at room temperature, luminescence signal was measured on ViewLux plate reader (PerkinElmer, Shelton, CT).
In the case of `Nc1cc(Cl)ccc1O`, the “activation” value is reported as 2.08%. For `CCN(Cc1ccc(Cl)nc1)/C(=C/[N+](=O)[O-])NC`, the “activation” value was -0.387% [at 42.5 µM]. For `CCc1cc2c(s1)-n1c(C)nnc1CN=C2c1ccccc1Cl`, the “activation” value was -1.24% [at 42.5 µM]. With `ClC(Br)Br` the “activation” value was -2.49%. `CCOC(=O)C(c1c(O)c2ccccc2oc1=O)c1c(O)c2ccccc2oc1=O` was tested, and the “activation” value was -0.516% [at 42.5 µM]. With `CCN(CC)c1nc(C)cc(OP(=S)(OC)OC)n1` the “activation” value was -0.599%. In the case of `N#CC(Cl)(Cl)Cl`, the “activation” value is reported as -1.8%. In the case of `O=C(NCO)NCO`, the “activation” value is reported as 0.252%. `CC(C)CC#N` was tested, and the “activation” value was -0.873%. In the case of `O=C(N[C@H]1CN2CCC1CC2)c1cc2ccoc2cn1`, the “activation” value is reported as 0.103%. For `CC(=O)Nc1cc([As](=O)(O)O)ccc1O`, the “activation” value was 0.0613% [at 42.5 µM]. In the case of `C=C(C)[C@@H]1CC=C(C=O)CC1`, the “activation” value is reported as 0.79%. With `CCCCc1c(C)nc(NCC)[nH]c1=O` the “activation” value was 2.68%. `CCOP(=O)(N=C1SCCS1)OCC` was tested, and the “activation” value was -0.609%. With `COc1ccc2c(c1OC)CN1CCc3cc4c(cc3C1C2)OCO4` (stereo not given) the “activation” value was 3.48% [at 42.5 µM]. `C1CCC(C2CCCCC2)CC1` was tested, and the “activation” value was -2.67%. With `CCCCOP(=O)(O)OCCCC` the “activation” value was -1.16%. For `NC(=S)C(N)=S`, the “activation” value was 0.311%. With `O=CNC(N1CCN(C(NC=O)C(Cl)(Cl)Cl)CC1)C(Cl)(Cl)Cl` (stereo not given) the “activation” value was -2.52%. In the case of `N#CC(CCc1ccc(Cl)cc1)(Cn1cncn1)c1ccccc1` (stereo not given), the “activation” value is reported as -10.8%. In the case of `CCS(=O)(=O)C(C)(C)S(=O)(=O)CC`, the “activation” value is reported as -1.39% [at 42.5 µM]. In the case of `CCC(=O)c1ccccc1`, the “activation” value is reported as 0.999%. For `COP(=S)(OC)Oc1c(Cl)cc(C)cc1Cl`, the “activation” value was -0.396%. For `O=C1OC(CCN2CCCCC2)OC1(c1ccccc1)c1ccccc1` (stereo not given), the “activation” value was -0.408% [at 42.5 µM]. In the case of `COP(=S)(OC)Oc1ccc(S(N)(=O)=O)cc1`, the “activation” value is reported as -0.475% [at 42.5 µM]. In the case of `CCC(Cl)[N+](=O)[O-]` (stereo not given), the “activation” value is reported as 0.301%. `CSc1ccc(C(=O)C(C)(C)N2CCOCC2)cc1` was tested, and the “activation” value was 0.335%. For `CC(C(O)c1ccccc1)N(C)C/C=C/c1ccccc1` (stereo not given), the “activation” value was 1.25% [at 42.5 µM]. In the case of `CCCCc1ccc(O)cc1`, the “activation” value is reported as 2.67%. For `Oc1c(Cl)cccc1Cl`, the “activation” value was -0.0152%. With `C=CC1CC=CCC1` (stereo not given) the “activation” value was 0.58%. For `CCC/C(=N\OCC)C1=C(O)CC(CC(C)SCC)CC1=O` (stereo not given), the “activation” value was 1.57%. In the case of `NC(=O)O`, the “activation” value is reported as 0.0214%. `C[C@@H]1CN(C2CCC(C#N)(c3ccc(F)cc3)CC2)CC[C@]1(C(=O)O)c1ccccc1` (stereo not given in full) was tested, and the “activation” value was 0.95% [at 42.5 µM]. `CCCSC(=O)Cl` was tested, and the “activation” value was 0.132%. With `O=C(O)c1cccc(Cl)c1` the “activation” value was -0.777%. For `CCCSP(=S)(OCC)Oc1ccc(Cl)cc1Cl` (stereo not given), the “activation” value was -0.402%. For `ClC(Cl)(Cl)C(Cl)(Cl)Cl`, the “activation” value was -0.907%. With `CCC1(c2ccccc2)C(=O)NC(=O)NC1=O` the “activation” value was 0.0113%. In the case of `CC1CN1P(=O)(N1CC1C)N1CC1C` (stereo not given), the “activation” value is reported as 0.734%.
